Targets with a hit are over-represented here; the source holds about 8,800 in all. About 0.5% of all pairs of compound and target were hits.
Assays:
Test in all cases: log2 fold change, soluble protein after heating vs DMSO (PISA); higher = thermal stabilisation; K562 lysate, 10 uM; active = over 0.2 and 3.5 SD of the protein, either way, in both replicates (recomputed)
[1] = compound: C1=CC=C(C=C1)[C@H](COC2=CC3=C(C=C2)NC(=O)N3)NC(=O)C4=CC=CN(C4=O)CC5=CC(=C(C=C5)F)F
How it was run: (§1)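 The values are log-two fold changes in thermal stability compared with solvent controls and come from duplicates. They were obtained by TMTpro 16plex LC-MS/MS, with channel sums equalised, on the supernatant after 21,000xg for 90 min. That supernatant came from crude K562 extract at 1 mg/mL protein treated with 10 μM compound for 30 min, heated for 3 min across 48°C-58°C, pooled and brought to 0.5% NP-40 at 4°C.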

[2] = compound: CC1=C(SC2=C1C(=N[C@H](C3=NN=C(N32)C)CC(=O)N)C4=CC=C(C=C4)Cl)C
How it was run: as §1

[3] = compound: CC1=C2C(=CC=C1)N=C(N(C2=O)C3=CC=CC=C3C)CN4C=NC5=C(N=CN=C54)N
How it was run: as §1

[4] = compound: Cc1sc2c(c1C)C(c1ccc(Cl)cc1)=N[C@@H](CC(=O)OC(C)(C)C)c1nnc(C)n1-2
How it was run: as §1

[5] = compound: c1ccc([C@@H]2C[C@H]2NC2CCNCC2)cc1
How it was run: as §1

Measured: log2 fold change

MAPKAPK5 (UniProt Q8IW41)
Sequence of UniProt Q8IW41 (Q8IW41 whole entry, looked up): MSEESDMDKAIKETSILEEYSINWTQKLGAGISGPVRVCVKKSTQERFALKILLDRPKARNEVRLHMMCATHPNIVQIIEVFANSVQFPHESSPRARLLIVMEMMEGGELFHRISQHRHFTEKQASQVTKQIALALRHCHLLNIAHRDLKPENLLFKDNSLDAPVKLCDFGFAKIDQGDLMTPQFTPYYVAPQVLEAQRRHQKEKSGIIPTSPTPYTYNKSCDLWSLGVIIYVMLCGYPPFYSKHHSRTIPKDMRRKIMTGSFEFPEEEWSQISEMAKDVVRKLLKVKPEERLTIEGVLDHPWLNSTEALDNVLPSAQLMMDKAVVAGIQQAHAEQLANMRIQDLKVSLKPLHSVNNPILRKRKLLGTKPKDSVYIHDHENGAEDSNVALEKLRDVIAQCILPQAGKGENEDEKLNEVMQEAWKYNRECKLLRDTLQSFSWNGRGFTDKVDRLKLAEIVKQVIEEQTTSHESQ
inactive: [1] 0.034 | [2] 0.027 | [3] 0.014 | [4] 0.013 | [5] 0.01

MAP4 (UniProt P27816)
inactive: [1] 0.027 | [2] 0.012 | [3] -0.012 | [4] -0.027 | [5] -0.043

MORC2 (UniProt Q9Y6X9)
inactive: [1] -0.068 | [2] 0.043 | [3] 0.049 | [4] -0.014 | [5] 0.018

MPP1 (UniProt Q00013)
inactive: [1] -0.01 | [2] 0.006 | [3] 0.024 | [4] 0.016 | [5] 0.044

MED13L (UniProt Q71F56)
Sequence of UniProt Q71F56 (Q71F56 whole entry, looked up): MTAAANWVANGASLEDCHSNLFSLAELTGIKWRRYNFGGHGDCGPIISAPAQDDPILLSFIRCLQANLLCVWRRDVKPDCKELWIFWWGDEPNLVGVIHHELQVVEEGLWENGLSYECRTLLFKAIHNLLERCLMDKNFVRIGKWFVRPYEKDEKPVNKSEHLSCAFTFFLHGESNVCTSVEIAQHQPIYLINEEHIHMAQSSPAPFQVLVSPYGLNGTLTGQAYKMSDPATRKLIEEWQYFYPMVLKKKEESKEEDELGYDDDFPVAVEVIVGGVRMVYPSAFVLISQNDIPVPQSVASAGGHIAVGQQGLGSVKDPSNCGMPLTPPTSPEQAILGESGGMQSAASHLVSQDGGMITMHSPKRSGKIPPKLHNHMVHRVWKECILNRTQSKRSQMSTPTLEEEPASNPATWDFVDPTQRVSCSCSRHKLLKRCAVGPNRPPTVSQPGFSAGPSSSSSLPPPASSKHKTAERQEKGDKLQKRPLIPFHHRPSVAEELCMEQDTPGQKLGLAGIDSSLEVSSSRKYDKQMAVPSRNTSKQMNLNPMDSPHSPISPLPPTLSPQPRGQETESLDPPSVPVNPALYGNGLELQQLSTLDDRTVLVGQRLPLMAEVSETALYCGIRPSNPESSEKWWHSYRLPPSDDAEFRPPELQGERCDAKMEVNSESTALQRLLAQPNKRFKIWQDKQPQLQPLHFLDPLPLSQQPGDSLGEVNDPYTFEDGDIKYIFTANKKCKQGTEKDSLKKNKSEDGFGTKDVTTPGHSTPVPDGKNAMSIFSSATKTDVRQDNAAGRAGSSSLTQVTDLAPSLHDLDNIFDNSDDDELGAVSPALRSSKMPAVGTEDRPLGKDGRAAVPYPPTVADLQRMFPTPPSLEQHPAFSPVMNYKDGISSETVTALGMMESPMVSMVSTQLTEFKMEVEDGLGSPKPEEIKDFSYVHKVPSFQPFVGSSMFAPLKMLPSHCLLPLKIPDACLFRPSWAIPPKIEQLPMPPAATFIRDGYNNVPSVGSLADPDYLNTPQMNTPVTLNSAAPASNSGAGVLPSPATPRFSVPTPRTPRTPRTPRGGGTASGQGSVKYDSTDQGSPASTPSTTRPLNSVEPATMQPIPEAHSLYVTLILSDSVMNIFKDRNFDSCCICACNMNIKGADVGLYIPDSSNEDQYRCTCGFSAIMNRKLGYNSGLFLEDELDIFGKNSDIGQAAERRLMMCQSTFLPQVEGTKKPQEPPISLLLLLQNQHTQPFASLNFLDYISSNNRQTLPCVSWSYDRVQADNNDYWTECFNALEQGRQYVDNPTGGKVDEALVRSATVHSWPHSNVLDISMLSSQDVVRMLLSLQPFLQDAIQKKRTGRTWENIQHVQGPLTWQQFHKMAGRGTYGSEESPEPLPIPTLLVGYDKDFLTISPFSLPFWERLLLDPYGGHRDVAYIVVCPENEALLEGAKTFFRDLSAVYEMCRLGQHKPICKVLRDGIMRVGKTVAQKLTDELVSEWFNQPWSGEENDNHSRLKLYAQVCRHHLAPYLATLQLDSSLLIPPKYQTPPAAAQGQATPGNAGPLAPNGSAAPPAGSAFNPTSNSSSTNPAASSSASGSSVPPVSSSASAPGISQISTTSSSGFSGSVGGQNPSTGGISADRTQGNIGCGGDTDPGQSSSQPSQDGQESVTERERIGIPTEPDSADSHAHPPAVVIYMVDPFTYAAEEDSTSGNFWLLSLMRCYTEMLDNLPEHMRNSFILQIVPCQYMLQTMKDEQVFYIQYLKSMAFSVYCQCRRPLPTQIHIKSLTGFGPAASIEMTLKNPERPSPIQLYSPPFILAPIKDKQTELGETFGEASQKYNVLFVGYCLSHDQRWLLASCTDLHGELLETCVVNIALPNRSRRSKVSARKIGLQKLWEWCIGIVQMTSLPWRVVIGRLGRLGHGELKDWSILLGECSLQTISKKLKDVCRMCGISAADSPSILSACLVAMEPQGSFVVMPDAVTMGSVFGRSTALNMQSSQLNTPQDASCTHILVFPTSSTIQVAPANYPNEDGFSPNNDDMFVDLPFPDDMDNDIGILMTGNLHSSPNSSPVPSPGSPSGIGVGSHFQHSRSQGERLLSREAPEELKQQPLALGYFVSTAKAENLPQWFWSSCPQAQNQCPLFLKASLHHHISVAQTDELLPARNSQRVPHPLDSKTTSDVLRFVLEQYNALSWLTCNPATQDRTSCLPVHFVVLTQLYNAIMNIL
inactive: [1] -0.034 | [2] 0.029 | [3] 0.028 | [4] -0.095 | [5] 0.014

KLHL36 (UniProt Q8N4N3)
Sequence of UniProt Q8N4N3 (Q8N4N3 whole entry, looked up): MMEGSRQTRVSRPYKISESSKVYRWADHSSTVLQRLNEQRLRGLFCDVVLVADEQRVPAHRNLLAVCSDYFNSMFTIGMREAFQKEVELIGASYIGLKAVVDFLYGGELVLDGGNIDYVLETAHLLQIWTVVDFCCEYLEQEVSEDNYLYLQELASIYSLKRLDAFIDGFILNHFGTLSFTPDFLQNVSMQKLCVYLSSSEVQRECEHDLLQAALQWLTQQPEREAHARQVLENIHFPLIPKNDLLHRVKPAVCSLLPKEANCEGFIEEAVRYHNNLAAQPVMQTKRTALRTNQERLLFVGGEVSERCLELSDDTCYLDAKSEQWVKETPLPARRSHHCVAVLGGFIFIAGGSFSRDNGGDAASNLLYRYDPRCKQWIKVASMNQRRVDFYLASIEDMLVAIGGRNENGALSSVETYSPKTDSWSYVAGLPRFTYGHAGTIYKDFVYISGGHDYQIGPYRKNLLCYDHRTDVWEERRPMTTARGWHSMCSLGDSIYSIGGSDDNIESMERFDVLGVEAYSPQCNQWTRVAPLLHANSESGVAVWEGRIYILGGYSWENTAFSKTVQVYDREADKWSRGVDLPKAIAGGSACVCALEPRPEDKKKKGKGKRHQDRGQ
inactive: [1] -0.072 | [2] -0.086 | [3] -0.018 | [4] -0.011 | [5] 0.074

KPNA4 (UniProt O00629)
Sequence of UniProt O00629 (O00629 whole entry, looked up): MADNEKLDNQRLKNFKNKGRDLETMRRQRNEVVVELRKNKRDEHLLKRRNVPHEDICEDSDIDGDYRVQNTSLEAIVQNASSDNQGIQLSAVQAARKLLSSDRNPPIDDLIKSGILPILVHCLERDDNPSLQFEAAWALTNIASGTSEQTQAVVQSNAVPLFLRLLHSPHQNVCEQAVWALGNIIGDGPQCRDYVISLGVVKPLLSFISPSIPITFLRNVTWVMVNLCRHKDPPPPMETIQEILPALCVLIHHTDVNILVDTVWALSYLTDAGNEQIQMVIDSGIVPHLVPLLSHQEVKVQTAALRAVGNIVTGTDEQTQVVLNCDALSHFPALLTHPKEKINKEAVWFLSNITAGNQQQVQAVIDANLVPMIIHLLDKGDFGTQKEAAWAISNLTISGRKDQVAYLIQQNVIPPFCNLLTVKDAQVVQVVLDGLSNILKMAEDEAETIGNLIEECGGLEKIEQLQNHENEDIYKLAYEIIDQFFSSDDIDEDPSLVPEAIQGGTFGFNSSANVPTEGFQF
inactive: [1] 0.06 | [2] -0.068 | [3] 0.044 | [4] 0.011 | [5] -0.169

LPIN1 isoform 7 (UniProt Q14693)
Sequence of UniProt Q14693 (Q14693 whole entry, looked up): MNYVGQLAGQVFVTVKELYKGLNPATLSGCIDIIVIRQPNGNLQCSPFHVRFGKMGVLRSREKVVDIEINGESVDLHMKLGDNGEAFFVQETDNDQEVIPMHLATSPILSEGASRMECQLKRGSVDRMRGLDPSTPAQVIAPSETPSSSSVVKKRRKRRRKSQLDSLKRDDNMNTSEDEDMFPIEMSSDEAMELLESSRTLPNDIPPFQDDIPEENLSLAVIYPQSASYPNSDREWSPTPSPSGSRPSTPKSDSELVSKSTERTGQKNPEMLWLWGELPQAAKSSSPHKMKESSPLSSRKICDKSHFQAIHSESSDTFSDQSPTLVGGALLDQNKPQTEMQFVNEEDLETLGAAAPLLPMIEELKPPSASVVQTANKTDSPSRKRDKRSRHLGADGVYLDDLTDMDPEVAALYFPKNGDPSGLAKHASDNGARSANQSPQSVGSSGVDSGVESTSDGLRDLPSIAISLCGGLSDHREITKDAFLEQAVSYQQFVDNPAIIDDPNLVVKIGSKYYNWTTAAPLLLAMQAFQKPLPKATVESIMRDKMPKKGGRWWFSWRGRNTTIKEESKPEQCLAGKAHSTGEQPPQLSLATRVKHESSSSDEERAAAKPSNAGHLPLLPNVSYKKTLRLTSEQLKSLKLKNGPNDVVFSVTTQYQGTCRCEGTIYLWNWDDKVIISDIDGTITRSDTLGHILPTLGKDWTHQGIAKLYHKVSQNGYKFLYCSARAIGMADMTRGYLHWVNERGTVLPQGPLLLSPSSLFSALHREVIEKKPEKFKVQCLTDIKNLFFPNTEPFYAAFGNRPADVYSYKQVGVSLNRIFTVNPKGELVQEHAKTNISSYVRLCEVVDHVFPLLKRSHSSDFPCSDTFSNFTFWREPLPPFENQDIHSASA
inactive: [1] 0.053 | [2] -0.003 | [3] -0.053 | [4] 0.029 | [5] 0.194

LAMP1 (UniProt P11279)
inactive: [1] -0.006 | [2] 0.008 | [3] 0.017 | [4] -0.125 | [5] -0.299

Source: the supplement of paper PMC10849652
